Casp7 inh: blocks human caspase-7 allosterically or competitively. Potency, µM (highest dose often 57.5 µM), for inactives: at the highest dose activity change, negative = inhibition, usual class: inhibitors. recombinant caspase-7, Ac-DEVD-AFC fluorescence rate. hit rate 0.02% among 75,000; active = well fitted inhibition curve with a large enough effect in the main read-out, with a control signal flat, not every such curve was filed as active; inconclusive = small, poorly fitted or top-dose-only effect, or a change in a side signal; also: potency is read from the fitted curve at half-maximal effect; % of control where 0% means no effect
Target sequence (P55210 24-198 limits assumed): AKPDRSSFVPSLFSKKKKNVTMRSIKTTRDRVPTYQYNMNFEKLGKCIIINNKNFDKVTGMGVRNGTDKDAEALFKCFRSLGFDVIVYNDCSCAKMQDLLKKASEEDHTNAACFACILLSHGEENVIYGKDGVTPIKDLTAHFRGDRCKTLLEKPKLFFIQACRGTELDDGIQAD
Target sequence (P55210 207-303 limits assumed): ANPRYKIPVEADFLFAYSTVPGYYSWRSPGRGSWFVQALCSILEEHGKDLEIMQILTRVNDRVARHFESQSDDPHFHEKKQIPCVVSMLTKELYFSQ
Casp1 inh: allosteric or competitive inhibitors of human caspase-1 | P29466 | Caspase-1 enzyme, Ac-WEHD-AFC fluorogenic rate | Potency, µM (titrated, usually from 57.5 µM), inactives show top-dose activity change, negative = inhibition, hits mostly inhibitors | hit rate 0.03% among 75,000 | AID 900;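 also: potency is read from the fitted curve at half-maximal effect; plate controls were vehicle for no effect and no substrate for full effect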
Target sequence (P29466 120-297 limits assumed): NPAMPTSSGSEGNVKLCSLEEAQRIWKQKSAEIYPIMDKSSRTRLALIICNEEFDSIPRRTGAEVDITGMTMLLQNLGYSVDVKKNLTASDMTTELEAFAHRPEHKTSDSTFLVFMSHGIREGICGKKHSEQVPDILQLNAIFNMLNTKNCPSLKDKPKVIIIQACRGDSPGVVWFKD
Target sequence (P29466 317-404 limits assumed): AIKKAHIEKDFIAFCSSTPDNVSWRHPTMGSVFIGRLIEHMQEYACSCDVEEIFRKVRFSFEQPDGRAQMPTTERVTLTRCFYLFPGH
TSHR agonist: TSH receptor (human) agonism | Potency, µM (titrated, usually from 57.1 µM), without a hit: at the highest dose activation, actives largely listed as activators | HEK293-CNG-TSHR cells (CNG channel as cAMP sensor), membrane potential dye, cAMP | hit rate 0.48% among 73,000 | AID 926 | P16473; active = well fitted activation curve with a large enough effect in the main read-out, with a control signal flat, not every such curve was filed as active; inconclusive = small, poorly fitted or top-dose-only effect, or a change in a side signal; inactive = no such curve, though single readings can be large or run the other way; % of control where 0% means no effect;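 also: the control signal comes from parental cells without the receptor; potency is read from the fitted curve at half-maximal effect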
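HEK 293 cells stably expressing TSHR and a modified CNG channel, with CNG-only parental cells as counterscreen, were preloaded 60 min at room temperature with membrane potential dye containing 100 uM RO 20-1724. Compound exposure was 30 min, and depolarization was read as fluorescence at 590 nm.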
HEK293 cAMP ctrl: counter-screen for TSHR agonists: cAMP increase in parental HEK293 | Potency, µM (highest dose often 57.1 µM), for the others: top-dose activation, usual class: activators | parental HEK293 CNG cAMP sensor, membrane potential fluorescence | AID 938 | hit rate 2.5% among 73,000; also: potency is read from the fitted curve at half-maximal effect; % of control where 0% means no effect; nearly all actives have a fitted effect of over 55% in size
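Parental HEK 293 cells stably expressing a modified CNG channel (no TSHR) report cAMP rise as membrane depolarization. Membrane potential dye with 100 uM RO 20-1724 was loaded for 60 min at room temperature, then compound added for 30 min; fluorescence read at 590 nm.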
HEK293 cAMP cnt: counter-screen for TSH receptor agonists: cAMP in parental HEK293 cells | AID 953 | shares compounds with TSHR agonist | parental HEK293 CNG biosensor, cAMP membrane potential fluorescence | 150 tested, under 10 active | activity change, negative = inhibition, % at 32.9 µM
* hit, by the source's call; ? = inconclusive; · = no result shown; [ ] = another dose, or the depositor's remark. In the library only some 2.6% were active in any assay of this set; here they are far more common. Unless noted, calls follow the shape of the dose curve; as a rule, active = well fitted curve in the direction sought with a large enough effect; inconclusive = small, poorly fitted or top-dose-only effect, or another doubt; inactive = no such curve, though single readings can be large; an effect the other way counts as inactive or inconclusive.

SMILES	Casp7 inh	Casp1 inh	TSHR agonist	HEK293 cAMP ctrl	HEK293 cAMP cnt
c1ccc(CN2COc3c(ccc4c5c(ccc34)CN(Cc3ccccc3)CO5)C2)cc1	-2%[11.5 µM]	0%[11.5 µM]	4%[11.4 µM]	-6%[11.4 µM]	·
Cc1oc(-c2cccc(Cl)c2)nc1CN1CCCC(C(=O)NC(C)c2ccc3c(c2)OCCO3)C1 (stereo not given)	-5%	-6%	5%	9%	9[25.6 µM]
CCSCCOC(=O)C1=C(C)N(C)C(=O)NC1c1cc(OC)ccc1OC (stereo not given)	-5%	2%	25µM*	13%	8
O=C(C1COc2ccccc2O1)N1CCCC1 (stereo not given)	2%	0%	-1%	-2%	-2[25.6 µM]
Cc1occc1-c1nnc(SCC(=O)NCc2ccc3c(c2)OCO3)n1CC(C)C	1%	-1%	16µM*	29%	10
COc1cc(OC)cc(-c2nnc(SCC(=O)N(C(C)C)C(C)C)o2)c1	1%	-2%	25µM*	24%	17
C/C(CCN1CCCCc2nc(C)c(C)cc21)=N\O[C@@H](C)CN1CCCc2nc(C)c(C)cc21	-4%[11.5 µM]	-3%[11.5 µM]	6%[11.4 µM]	18%[11.4 µM]	·
CC(C)CO/N=C1/C[C@@H](O)[C@@H](O)[C@@H]2[C@@H]3C(=O)N([C@@H](C)c4ccccc4)C(=O)[C@H]3CC[C@@H]12	-2%[11.5 µM]	1%[11.5 µM]	-4%[11.4 µM]	-9%[11.4 µM]	·
O=C(CN(c1ccc2c(c1)OCCO2)S(=O)(=O)c1ccccc1)NCc1ccco1	0%	-1%	25µM*	1%	7
Cc1ccc(N(CC(=O)NCc2ccco2)S(=O)(=O)c2ccccc2)cc1	-3%	-5%	?	?	-7
COc1ccc(C2Nc3ccccc3C(=O)N2Cc2ccco2)cc1COc1ccc(NC(C)=O)cc1 (stereo not given)	-8%	-10%	0.63µM*	18%	22
COc1ccc(C(c2nnnn2Cc2ccccc2)N2CCN(c3ccccc3)CC2)cc1 (stereo not given)	1%	-1%	?	?	·
Cc1cccc(NC(=O)CSc2nnc(-c3ccccc3)n2N)c1C	0%	3%	3%[11.4 µM]	-13%	-2[25.6 µM]
COc1ncc2nc(-c3cc(F)cc(F)c3)c(=O)n(C[C@H]3CCCO3)c2n1	-1%	-3%	?	?	·
COc1ccc(C(=O)N(Cc2ccco2)Cc2cccs2)c(O)c1	-1%	2%	2.5µM*	24%	-7
COC(=O)[C@@]1(Cc2ccc(OC)cc2)[C@H]2c3cc(C(=O)N4CCCC4)n(Cc4ccccn4)c3C[C@H]2CN1C(=O)c1ccccc1	-4%	0%	?	?	·
O=C(CN(Cc1ccccc1Cl)C(=O)Cn1nnc(-c2cccs2)n1)NCC1CCCO1 (stereo not given)	-1%	-1%	6.3µM*	12%	9
Cc1nnc(SCC(=O)N2CCc3ccccc32)s1	1%	-2%	-4%	0%	·
CC(C)OC(=O)CN1CCN(C2c3ccccc3-c3ccccc32)CC1	0%	1%	25µM*	19%	·
Cc1nn(C)c(C)c1S(=O)(=O)N(CC(=O)Nc1nccs1)c1ccc(C(C)C)cc1	-5%	-3%	7.9µM*	9%	-9
CC(C)(C)OCC1CO1 (stereo not given)	1%	-5%	4%	-12%	·
CCC(c1nnnn1C1CCCC1)N1CCN(c2ccccc2F)CC1 (stereo not given)	2%	-1%	?	?	·
CCc1nc(SCC(=O)NCc2ccco2)c2c3c(sc2n1)CCCC3	-3%	1%	?	5µM*	·
c1ccc(-c2cnc(CSc3ncnc4sccc34)o2)cc1	2%	5%	?	16µM*	·
O=C(c1ccc(Br)o1)N(Cc1ccccc1)c1ccccn1	-12%	1%	?	?	4
SMILES	Casp7 inh	Casp1 inh	TSHR agonist	HEK293 cAMP ctrl	HEK293 cAMP cnt
C[C@H](N)C1CCC(C(=O)Nc2ccncc2)CC1 (stereo not given in full)	0%	-1%	?	?	·
O=C1CC(c2ccc(F)cc2)Cc2nc(N3CCOCC3)ncc21 (stereo not given)	1%	0%	17%	8%	·
O=C1C=CC2=C3c4cc(O)c(O)cc4C[C@@]3(O)COC2=C1O	·	·	5%	1%	·
O=C1OC(NC(=O)c2ccccc2)C(n2cc(CO)nn2)=C1Cl (stereo not given)	2%	1%	1%	1%	·
O=C(OC1Cc2c(O)cc(O)cc2OC1c1cc(O)c(O)c(O)c1-c1c(C2Oc3cc(O)cc(O)c3CC2O)cc(O)c(O)c1O)c1cc(O)c(O)c(O)c1 (stereo not given)	-27%	0%	·	·	·
CSc1nc(NC(C)(C)C)nc(Oc2ccc(=O)[nH]n2)n1	0%	1%	25µM*	0%	-3
O=C1[C@H]2[C@H]3[C@H](O)[C@H](O)C/C(=N/OCc4ccccc4)[C@H]3CC[C@@H]2C(=O)N1c1cccc(Oc2ccccc2)c1	-1%[11.5 µM]	-3%[11.5 µM]	6%[11.4 µM]	-6%[11.4 µM]	·
COc1cccc(Cn2c(=O)c(C)nc3cnc(OC)nc32)c1	-3%	-1%	?	?	·
COCCn1c(=O)c(CCc2ccccc2)nc2cnc(Oc3ccc(OC)cc3)nc21	-4%	-5%	?	?	·
O=C(N[C@@H](CO)[C@@H](O)c1ccc([N+](=O)[O-])cc1)C(Cl)Cl	0%[25.7 µM]	2%[25.7 µM]	?	?	·
CCOC(=O)CCC(NC(=O)c1ccc(NCN2C(=O)CCC2=O)cc1)C(=O)OCC (stereo not given)	0%	0%	2%	-1%	·
CC(/C=C/C=C(C)/C=C/C(=O)O)=C\C=C\C=C(C)\C=C\C=C(C)\C=C\C(=O)O	-7%	-4%	0%	31%	·
O=C(c1csnn1)N1CCC2(CCCN(Cc3ccccc3)C2)CC1	-1%	-2%	13%	14%	·
O=C(c1ccco1)c1cn(CC(=O)N2CCCc3ccccc32)c2ccccc12	-2%	-1%	?	25µM*	·
Cc1nn(-c2ccccc2)c2nc(-c3ccncc3)cc(C(=O)NCc3ccco3)c12	-8%	-5%	?	?	·
Cc1oc2c(CN3CCOCC3)c(O)ccc2c(=O)c1-c1ccccc1	-3%	0%	11%	10%	-37[25.6 µM]
CN(Cc1ccccc1)C(=O)CSc1nc2ccccc2c(=O)n1Cc1ccco1	-4%	-1%	?	25µM*	·
CCCC[C@@H]1C[C@H]1C(NC(=O)c1ccccc1)c1ccc(-c2ccccc2)cc1 (stereo not given in full)	2%	0%	11%	21%	·
Cc1cccc(C(OC(=O)c2ccco2)C(=O)NCc2ccccc2)n1 (stereo not given)	-1%	-2%	-6%	7%	·
CS(=O)(=O)N1CCN(C(=O)c2cc(-c3cccs3)nc3ccccc23)CC1	-2%	0%	20µM*	-4%	-5
CC1(C)CC2CC(C)(CN2S(=O)(=O)c2ccc(N)cc2)C1 (stereo not given)	2%	1%	25µM*	7%	-5
Cn1c(=O)[nH]c(=O)c2[nH]cnc21	1%	2%	·	·	·
CC(C)(C)c1ccc(OC2C(O)COC2/C=C/C#Cc2ccccc2)cc1 (stereo not given)	-6%[11.5 µM]	-3%[11.5 µM]	5%[11.4 µM]	6%[11.4 µM]	·
O=C(c1ccncc1)N1CCC2(CCCN(Cc3ccccc3)C2)CC1	2%	0%	?	?	·

From PubChem
